# Data from the supplement of paper PMC11417369.
# Whole data set: some 25,000 sequences, median “ln(normalized median fluorescence intensity)” near 9.7, cut for the highest 2% near 11. The entries come from a sample that favours the highest values as a whole.
# Tested on: PfAP2-HC AP2 domain (GST-tagged)
# Assay: gcPBM binding intensity (ln(normalized median fluorescence intensity)); higher = stronger DNA binding
# Procedure, shortened: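 Binding of GST-tagged P. falciparum DNA-binding domains, expressed in E. coli and used at about 25 μg on average, was carried out for 1 h in 1× PBS containing 1% milk, 0.2 mg/ml BSA, 0.5% salmon testes DNA and 0.03% Triton X-100. The target was an Agilent 4 × 180k array of primer-extended double-stranded 36-bp intergenic genomic probes plus negative controls, read with Alexa488 anti-GST antibody at 488 nm. Binding intensity is the highest Masliner-normalised natural-log median intensity across replicate spots of either probe orientation.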
row,Sequence,gcPBM binding intensity (ln)
1,AAAAACCATTCGCACACACACATAATCTATAATATA [CACACA_site6782],11.1
2,AAGAAATAAATACATACACACATATATATATATATA [CACACA_site3362],10.3
3,CACACTTTATAATGTTGTACGATACATTATACCAAA [XGTACX_site941],9.67
4,TTTTTTATTATTATGTGTACGAATATGTGCATATAA [XGTACX_site1364],9.65
5,CAGCTCTTAAGAATTACACACATATACACATATATA [CACACA_site7524],9.95
6,AAAAAAAAGAAAAACACACACATATATATATAGAAT [CACACA_site1006],11.3
7,ATGTGTTTCTTCAATTGTACTAAAAGGTATATATTG [XGTACX_site4608],9.63
8,AAAAAAAAAATATACACACACACATACACATAAATA [CACACA_site3808],10.4
9,TTTTGTTTATGTGTGCATTATATTATATTTTTTATT [TGCATGCA_negctrl_site146],10.1
10,TAAAAAAAAACAGAAACACACATTATTCATATATAT [CACACA_site2049],10.2
11,AACTATAACTAAAAAAATCACATAAAATATTTTATT [TGCATGCA_negctrl_site363],9.46
12,AAGTATTACAACCACACACACACCTATATATTATAT [CACACA_site4158],10.6
13,ATTATATATGTATGGTGTACTAAGAATATTTTTTTA [XGTACX_site1950],9.55
14,TACAAACACCCATATACACACAAAAAAAAAATAAAA [CACACA_site5421],9.94
15,TAATAAATAGGACACACACACATATTTATATATCAT [CACACA_site6771],11
16,TAAATACAGACATACACACATACACCCACATATATA [CACACA_site547],10.3
17,ATTTTTATTAGTTATTGTACTTATTATTTATTAATT [XGTACX_site2568],9.78
18,AACAAATACGAACACACACACACACTAAAAAAAAAA [CACACA_site6386],10.8
19,TATTAATTTTTTTTTTTTTTTTTTTTTTTTTTTTTT [CACACA_negctrl_site1329],9.26
20,AAAAAAAAAAAAAACACACATACACGCCCACCCATA [CACACA_site3391],10.4
21,ATAATATATACGTGTGTGCACATGACAAAAGCATAT,10.6
22,AAAAAAAGAAAAAAAACACACACAAATATAAATAAA [CACACA_site8309],10.9
23,ATATAAATATGTTCTGCACACAAATAAGTGTTTGAA [CACACA_site9291],9.79

row,Sequence,gcPBM binding intensity (ln)
1,TATTTCATAATAAATTGTACGCGTAGAAAACCATGA [XGTACX_site7506],9.99
2,AAGAATACACCACGCACACACACTTGAGAAAAAATA [CACACA_site3828],11.2
3,AAAAAAAAGAAAAACACACACATATTTATTTATAAC [CACACA_site6600],10.2
4,ATAAAAAAGAAACAAACACACATACATACAAACAAA [CACACA_site4256],10.3
5,ATATATTGATATATGTGTACATAGCTTATTTCATTT [XGTACX_site1800],9.74
6,TGTAGTCTGGAGAAGAGTACACAGTATCTGGTAGCT [XGTACX_site2036],9.72
7,AAAAAACATACATACACACACATAAATATATATATT [CACACA_site2699],10.4
8,CACGCGCACCAACACACACACACACCCATATATATA [CACACA_site2204],11.1
9,AAAAAAAACAGACACACACACATAAATATATATAAA [CACACA_site148],10.4
10,TTTTATAAAAACAAAAACAAAGGCACTTTCTAAAGA [XGTACX_negctrl_site130],9.58
11,GTTACACCAACAAACACACACACACCCACCCACAAA [CACACA_site2427],10.6
12,AATATAAATAAAAACACACACACACCGATATATATA [CACACA_site5283],10.8
13,TGTATATTTGTTGTTACACACATATATTTTTTTTTT [CACACA_site128],9.86
14,ATTCATTCATATGTTACACACACACGCCCACATAAA [CACACA_site7513],10.6
15,GAAAATAAAAAATATGAACACACATATATAACAAAA [CACACA_site7975],10.5
16,TTGTTTTTTTTTTCTATAAGCATAAAAATGATATAA [XGTACX_negctrl_site356],9.27
17,AGACAGCGCACAAACACACAAACACCCACCCACATA [CACACA_site451],11.3
18,TATATATATAGACACACACACATATAAATAAATAAA [CACACA_site444],10.4
19,AAAACATACATATATACACACATATATATATATATA [CACACA_site1852],10.3
20,CACAGACACGGACACACACACACACCCACATATATA [CACACA_site4355],11.5
21,AAAAAAAAAAAAAACACACACACACCCATACCCATA [CACACA_site5577],10.5
22,ATAAAATGCGCAAACACACACAAAAAAAAGATATAT [CACACA_site6875],10.2
